From ChEMBL document CHEMBL4513216, “Probing the Open Global Health Chemical Diversity Library for Multistage-Active Starting Points for Next-Generation Antimalarials” (ACS Infect Dis, 2020)
Out of some 68,000 compounds screened, about 2,700 (4%) showed an effect of 50% or more. Only a selection was taken, and strong results are over-represented in it overall.

tested on: Plasmodium berghei; assay: Screen against P. berghei liver stage (PbLuc), transformed with Luciferase, at 2uM; format: functional, HepG2; settings: tested at 2 uM

Compound	INHIBITION [%]
Cc1ccnn1CCC(=O)N1CCN(C2CCc3ccccc3C2)CC1 (stereo not drawn)	14.13
O=C(c1ccoc1)N1CCO[C@]2(CCC[C@@H]2COCc2ccncc2)C1	35.48
Cc1csc2c(=O)n3c(nc12)CCN(C(=O)c1ccccn1)CC3	-25.54
NC(=O)CN1CC2(CCC1=O)CCN(Cc1ccc(Cl)c(F)c1)CC2	23.63
CCc1nc2ccccc2c(=O)n1CC1(O)CCN(C(=O)C2CC2)CC1	29.89
N#Cc1cccc(N2CCC3(CCC(=O)N(CC4CCCO4)C3)CC2)n1 (stereo not drawn)	-41.11
CCc1ccc(O)c(C(=O)N2CCCN(CC(=O)N(CC)CC)CC2)c1	46.3
Cc1c(C2CCCN(C(=O)c3cccnc3)C2)n2c(nc1=O)CCC2 (stereo not drawn)	-16
Cc1nc(C)c(S(=O)(=O)NC(=O)c2ccoc2)s1	44.86
O=C(c1cc(-n2cnnn2)ccc1Cl)N1CCN(c2ccccc2)CC1	8.92
Cc1cc(-c2cnc(NCc3ccc4c(c3)OCO4)nc2C(C)C)on1	-0.95
N#Cc1ccc(OCC(O)CN2CCN(c3nccs3)CC2)cc1 (stereo not drawn)	2.2
CCC[C@H]1CN(Cc2cc(C#N)n(C)c2C)C[C@@H]1N(C)C	51.4
CCc1nnc(SC2CCCN(c3cccc(F)c3)C2=O)n1C (stereo not drawn)	77.68
CN(C)C(=O)CO[C@H]1CN(Cc2ccc(F)cc2)[C@@H]2CCCO[C@H]12	-84.27
CC(=O)N1CCC(c2cccc(-c3cccc(C(=O)O)c3)n2)CC1	23.7
O=C(CCc1cc2n(n1)CCCNC2)N1CCSCC1	-9.98
COCCOc1cccc(C(=O)N2CCCCC2c2nccs2)c1 (stereo not drawn)	4.41
CCc1nc(CN(C)C2CCN(CCNS(=O)(=O)CC)C2)no1 (stereo not drawn)	20.71
c1coc(CN2CCCC3(COCCN(Cc4c[nH]nn4)C3)C2)c1 (stereo not drawn)	-10.66
CCOc1ncccc1C(=O)N1CCCC(n2nc(C)cc2C)C1 (stereo not drawn)	58.29
Cc1ccc(N2CCOC(C)(C(=O)N(C)C)C2)nn1 (stereo not drawn)	39.07
CS(=O)(=O)c1snnc1C1CCN(Cc2ccc3nccnc3c2)CC1	28.67

Compound	INHIBITION [%]
Cc1ccc(C(=O)N2C[C@H](NS(C)(=O)=O)[C@@H](C(C)C)C2)cc1F	-43.88
CS(=O)(=O)Cc1nc(CN2CCCc3sccc3C2)cs1	38.67
c1cnc(N2CCCC3(CCN(CC4CCC4)C3)C2)nc1 (stereo not drawn)	-20.98
CC(=O)N1N=C(c2ccco2)OC1C(=O)NCC(C)C (stereo not drawn)	5.77
CCS(=O)(=O)N1CC(=O)N(CCCc2ccccc2)CC(O)C1 (stereo not drawn)	12.44
O=C(NCCCn1cccn1)C1CCC(=O)N(Cc2ccccc2F)C1 (stereo not drawn)	12
O=C(CNC(=O)c1c(F)cccc1Cl)Nc1ccc(F)cn1	67.28
Cc1ncc2c(c1CNC(=O)C1(C)CCCCO1)CCNC2 (stereo not drawn)	-17.55
Cc1ccnc(OC[C@]23COC[C@H]2CN(C(=O)Cc2ccsc2)C3)n1	11.1
CC1(C)[C@@H]2CC=C(CN3CCCn4nc(C(=O)O)cc4C3)[C@H]1C2	-17.07
Cc1cc(-c2cnc(C3CC3)nc2CN(C)C(=O)c2ccccn2)on1	34.06
Cc1nccn1CCC1CCN(C2CCC3(CCNCC3)CC2)CC1	34.52
CS(=O)(=O)NCCCn1ccc2ccccc21	24.23
Cc1cccc2nc(CN3CCCC3Cn3cncn3)cn12 (stereo not drawn)	78.28
O=C([C@H]1C[C@H]2OCC[C@H]2N(CC2CCOCC2)C1)N1CCCCO1	26.31
CC(c1nc(C(C)(C)C)no1)N1CCC(N2CCCC2)CC1 (stereo not drawn)	4.52
CC(C)(CN1CCC(Cc2ccc(C(=O)O)cc2)C1)N1CCOCC1 (stereo not drawn)	52.01
CN(CCCNS(=O)(=O)N1CCC2(CC1)OCCO2)c1ccccc1	0.12
Cc1cc(C2CCCN(CCc3ccccn3)C2)n[nH]1 (stereo not drawn)	-12.48
Cn1cccc1C(=O)N[C@H]1CN(Cc2ccoc2)[C@@H]2CCCO[C@H]12	56.76
CC(NCc1ccccc1Br)c1ccc2[nH]c(=O)[nH]c2c1 (stereo not drawn)	20.28
c1ccc(-c2nnc(CNCCn3cccn3)o2)cc1	51.32
O=C(NCC1CCCOC1)c1ccc(-c2ccccc2)[nH]c1=O (stereo not drawn)	4.96

Compound	INHIBITION [%]
Cc1cnc(CNC(=O)[C@@]23CCO[C@@H]2CCNC3)cn1	62.6
Cc1nnc(SCCC(=O)N(C)Cc2ccc(F)cc2Cl)[nH]1	52.98
COc1c(CNC(c2ccccc2)c2ccc(F)cc2)c(C)nn1C (stereo not drawn)	13.67
CN(Cc1cnn(C)c1)C(=O)C(c1ccccc1)N1CCSCC1 (stereo not drawn)	0.21
Cc1occc1C(=O)N1CCCS1(=O)=O	29.41
Fc1ccc(N2CCCN(c3ccc(Cn4ccnc4)cn3)CC2)cc1	54.49
Cc1nc(O)c2nnn(C[C@H]3CCCN3C(=O)c3ccccc3F)c2n1	33.64
Cc1occc1C(=O)N1CCC2(CCC(=O)N(CC(N)=O)C2)CC1	-26.32
COc1ncccc1CNC(=O)c1cc(C)on1	-18.38
CSCCCN1CCC(c2nnc(Cn3ccnc3)n2C2CC2)CC1	54.29
Nc1cc2c(nn1)CCN(C(=O)c1csc(-c3cccs3)n1)C2	38.67
CC(=O)Nc1ccc(/C=C/c2ncc(C(=O)O)s2)cc1	69.71
O=C(NCc1ccccc1Cn1cncn1)N1CCCC1	-9.49
Cc1noc(C)c1CN1CC[C@H]2OCC[C@@H](C(=O)NCC3CC3)[C@@H]2C1	6.04
COc1ccc(OC)c(C2CCN(C(=O)C3CCOCC3)C2)c1 (stereo not drawn)	48.21
Cc1cc(OCC(=O)N2CCCC(c3ccn[nH]3)C2)no1 (stereo not drawn)	24.31
CC(C)NC(=O)C1CCc2nnc(CNC(=O)c3cccnc3)n21 (stereo not drawn)	37.62
O=c1cc(CN2CCCC(CCc3c(F)cccc3F)C2)[nH]c(=O)[nH]1 (stereo not drawn)	-21.63
CCN(CCc1nccs1)C(=O)c1ccco1	44.23
CC(C)c1nn(C)c(N(C)C)c1CNCCC(=O)NC1CCCCC1	39.72
CCOc1ccccc1CNCC1CCN(CC(C)O)CC1 (stereo not drawn)	21.43
CN(C)C(=O)CN1CCC2(COCc3cnc(-c4cccnc4)nc32)C1 (stereo not drawn)	-55.8
